High-throughput results from PubChem.
Rows were chosen to be rich in hits. Some 5% of all compounds tested hit in one or more screens of this group.
OTUD3 block: human OTUD3 deubiquitinase inhibition; inhibition, % at 25 µM; actives 0.7% (n = 47,000); purified OTUD3, Ub-rhodamine fluorescence, 2 h; Q5T2D3
USP8 inh: inhibitors of human USP8 deubiquitinase | purified USP8, Ub-rhodamine cleavage fluorescence, 30 min | P40818 | actives 4.2% (n = 47,000) | inhibition, % at 20 µM
UCHL1 block: human UCHL1 deubiquitinase inhibition; AID 1645859; actives 0.2% (n = 47,000); purified UCHL1, Ub-rhodamine cleavage fluorescence; inhibition, % at 20 µM; P09936
USP7 block: human USP7 deubiquitinase inhibition; actives 0.3% (n = 47,000); inhibition, % at 20 µM; purified USP7, Ub-rhodamine cleavage fluorescence
USP10 block: inhibitors of human USP10 deubiquitinase; Q14694; purified USP10, Ub-rhodamine fluorescence, 60 min; inhibition, % at 20 µM; actives 1.1% (n = 47,000); AID 1645856
Active calls of the source: *. Cut-off read from the data, not from the text of the source: active = inhibition above about 30%; inactive = the rest.

SMILES | OTUD3 block | USP8 inh | UCHL1 block | USP7 block | USP10 block
CCOC(=O)C1CCN(C(=O)c2ccc3c(c2)NC(=O)C(CS(=O)(=O)Cc2ccccc2Cl)N3)CC1 (stereo not drawn) | -36.3 | 48.8* | -3.2 | -13.8 | -12.4
Cc1[nH]c2c(C)ccc(F)c2c1CCNC(=O)c1ccnn1C | -3.2 | 9.5 | 2.8 | 0.0 | -2.3
Cc1cccc(NC(=O)Cn2cnc(-c3noc(-c4ccccc4)n3)c2)c1C | 37.1* | 72.6* | 6.9 | 24.1 | 25.7
O=C(Cn1cnc2cc3c(cc21)OCCCO3)N1CCCc2ccccc21 | -14.8 | 36.9* | -9.3 | -9.6 | -3.6
O=C(CCc1nnc2n(Cc3ccccc3Cl)c(=O)c3ccccc3n12)NCc1ccccn1 | 13.0 | -7.4 | 0.2 | -19.1 | -5.3
COc1ccccc1OCC(=O)Nc1onc2c1CCCC2 | 5.4 | 5.0 | 0.7 | 2.1 | 0.0
Cn1c(=O)n(CC(=O)Nc2ccc(F)c(Cl)c2)c(=O)c2ccccc21 | 5.8 | 15.8 | 0.1 | 6.0 | 11.6
Cc1cnc(CN2CCCC(c3ccc4cn[nH]c4n3)C2)cn1 (stereo not drawn) | 46.7* | 1.8 | 0.4 | 1.6 | 0.0
Cc1ccc(S(=O)(=O)Nc2ccccc2C(=O)Nc2nc3ccc(Br)cc3s2)cc1 | 84.0* | 95.5* | 53.2* | 88.8* | 92.7*
CC(C)[C@H]1CC[C@@]2(CO2)[C@H]2C(=O)OCC(C(=O)O)=C[C@H]12 | 55.0* | 1.1 | 3.0 | 4.3 | 3.2
CC(=O)Nc1cccc(NC(=O)Cn2ccc3cc(Br)ccc32)c1 | 33.0* | 1.7 | -0.9 | 13.3 | 10.5
Cc1c(CNCc2ccc(F)cc2)c(C(=O)O)c(C)n1-c1ccccc1 | -33.7 | 43.4* | -6.9 | -10.1 | -7.7
CSCCC(NC(=O)c1ccccc1)c1nc2ccccc2n1CC(=O)Nc1ccccc1 (stereo not drawn) | 3.1 | 46.5* | 2.1 | 10.6 | 40.8*
Cc1nnc2c(NC(=O)c3cc(F)ccc3F)cccn12 | 10.3 | 15.4 | 2.8 | 0.7 | -0.6
Cc1ccc(C)c(Cn2cnc3c(nnn3-c3cccc(F)c3)c2=O)c1 | -13.1 | 53.6* | 3.3 | 24.6 | 15.5
O=C(NC(Cc1ccccc1)c1nc2ccccc2[nH]1)c1ccc2ccccc2n1 (stereo not drawn) | 6.4 | 11.6 | 2.9 | 8.6 | 1.5
CC1CCC(C(=O)NC(C(=O)OCC(=O)c2ccc(Cl)cc2)C(C)C)CC1 (stereo not drawn) | 11.7 | -5.1 | 0.1 | 0.4 | 4.6
Cc1n[nH]c(C)c1CC(=O)N1CCCC(c2ccc3cn[nH]c3n2)C1 (stereo not drawn) | -1.7 | -1.1 | -1.7 | 1.6 | 0.5
O=C(c1ccccc1)c1c(-c2ccccc2)oc2ccc(NS(=O)(=O)c3ccc(Cl)cc3)cc12 | 10.0 | 23.2 | 9.9 | 15.8 | 32.9*
O=C(Nc1ccc(-n2cc(Br)cn2)cc1)c1ccccn1 | -25.6 | -3.9 | -1.1 | 1.9 | -0.3
O=C(NC1CCCCC1)C1CN(S(=O)(=O)c2ccc(F)c(F)c2)CC12CCOCC2 (stereo not drawn) | 15.2 | 23.4 | 3.0 | 3.4 | 2.1
O=C(Cn1cnc(-c2noc(-c3ccc(F)cc3)n2)c1)Nc1ccccc1F | 9.8 | 66.7* | 7.5 | 14.5 | 25.9
O=C(NC(Cc1ccccc1)c1nc2ccccc2[nH]1)c1ccccc1-c1ccccc1 (stereo not drawn) | -12.1 | 54.0* | 0.0 | 1.1 | -3.5
c1ccc2oc(CN3CC[C@H](c4nnc(-c5ccncc5)o4)C3)cc2c1 | -8.6 | 34.1* | -2.2 | -10.3 | -5.9
O=C(NCC(c1ccc(Cl)cc1)N1CCOCC1)c1cc(-c2ccccc2)on1 (stereo not drawn) | 6.8 | 12.2 | 3.6 | -0.2 | -2.0
SMILES | OTUD3 block | USP8 inh | UCHL1 block | USP7 block | USP10 block
COc1ccc(C2/C(=C(\O)c3ccccc3)C(=O)C(=O)N2c2cccc(C(F)(F)F)c2)cc1 (stereo not drawn) | 0.0 | -86.9 | -4.9 | 3.7 | 30.5*
O=C1CC(O)C(C2=CC(=O)c3c(O)cccc3C2=O)O1 (stereo not drawn) | 71.3* | -94.1 | 28.1 | -142.9 | -13.5
O=C(CCCn1c(=O)c2ccccc2n(CC(=O)N2CCN(c3ccccc3)CC2)c1=O)NCc1ccco1 | 5.7 | 35.8* | 3.9 | -2.6 | -1.2
O=C(O)Cn1cc(C(=O)C2CC2)c2ccccc21 | -3.9 | 0.1 | -3.3 | -0.4 | -0.7
O=C(NCc1ccc(F)cc1Cl)c1csc(C(=O)N2CCCC2)n1 | -6.1 | -2.4 | -0.9 | -9.6 | -1.0
O=C(Cn1c(COc2ccccc2)nc2ccccc21)Nc1cc(Cl)cc(Cl)c1 | 8.1 | 73.4* | 7.6 | 20.7 | 15.9
CCCn1c(=O)c2sccc2n2c(CCC(=O)NC3CCC(C)CC3)nnc12 (stereo not drawn) | 22.8 | 25.1 | 4.3 | 8.8 | 2.0
COc1ccc(OC)c(NC(=O)CNC(c2ccccc2)c2ccccc2)c1 | 22.5 | 28.4 | 8.7 | -2.6 | 5.4
Cc1cccc(-n2nnc3c(=O)n(Cc4ccc([N+](=O)[O-])cc4)cnc32)c1 | 0.0 | -7.9 | -3.5 | 0.2 | 6.0
COc1ccccc1NS(=O)(=O)c1cc(NC(=O)CC(=O)c2ccc([N+](=O)[O-])cc2)ccc1C | 3.4 | 67.5* | 8.8 | 13.7 | 32.9*
Cc1ccc(C(=O)NC(C)c2nc3ccccc3n2CC(=O)N2CCc3ccccc32)cc1 (stereo not drawn) | -37.5 | 63.0* | 6.5 | -13.0 | 6.6
CCOC(=O)C1CCN(C(=O)c2ccc3c(=O)n(-c4ccccc4)c(=O)[nH]c3c2)CC1 | -1.5 | 0.3 | -0.1 | -3.6 | 0.4
CCN(CC)S(=O)(=O)c1ccc2[nH]c(=O)cc(C(=O)Nc3ccc4c(c3)OCO4)c2c1 | 0.1 | 59.5* | -0.5 | 1.2 | 16.1
COc1ccc(N2CCN(CC(O)COCc3ccc(Cl)cc3)CC2)cc1 (stereo not drawn) | -4.2 | -19.8 | -3.2 | -7.7 | -0.3
COc1ccccc1/C=C/C(=O)NC(Cc1ccccc1)c1nc2ccccc2[nH]1 (stereo not drawn) | -5.1 | 91.9* | 5.5 | -3.7 | -5.9
Cc1cc2occ(CC(=O)N3CCCCC3c3nnc(-c4cnccn4)o3)c2cc1C (stereo not drawn) | 6.8 | 30.2* | 1.6 | -2.7 | -0.6
COc1ccc2cc3c(nc2c1)OC(=O)N(CCc1cccc(F)c1)C3 | 15.9 | 34.6* | 3.8 | 8.2 | -0.3
COc1ccc(OC)c(NC(=O)C(C)N2c3cccc4cccc(c34)S2(=O)=O)c1 (stereo not drawn) | 8.2 | 40.9* | 4.6 | 8.0 | 7.0
O=C(CN1C(=O)C(O)(c2cccc(F)c2)c2ccccc21)Nc1ccccc1F (stereo not drawn) | 10.2 | 17.1 | 3.9 | 0.1 | 6.0
CCn1c(N2CCCC(C(=O)NCc3ccccc3)C2)cc(=O)n(C)c1=O (stereo not drawn) | -8.3 | -82.3 | -2.4 | -5.1 | -4.8
N#Cc1cn2c(nc1-c1ccc(Cl)cc1)nc1ccccc12 | 60.7* | 70.9* | 3.2 | -9.4 | 52.8*
Cc1cc(Nc2ccc(C)c(Cl)c2)n2nc(-c3ccco3)nc2n1 | -33.7 | 35.2* | -17.4 | -4.1 | -5.3
COc1ccc2cc3c(nc2c1)OC(=O)N(Cc1ccc(F)cc1)C3 | 2.4 | -36.8 | -0.9 | 6.5 | 0.9
O=C(CCc1ccccc1)Nc1nnc(C(F)(F)F)s1 | -2.6 | 0.8 | -2.3 | 2.7 | 6.1
